{"source": "PubChem BioAssay (EPA / NIEHS)", "note": "Inconclusive results are not listed. The source made the active and inactive calls. Rule for the calls: active = hit-call score of the fitted dose curve at least 0.9, where 1 is the maximum; inconclusive = response in the unintended direction; inactive = score below 0.9.", "data": [{"read-out": "Glyceraldehyde-3-phosphate dehydrogenase (Homo sapiens) (UniProt P04406)", "assay": "CLD_GAPDH_6hr: CellzDirect (CLD) Gene Expression Assay for Baseline Control (Glyceraldehyde 3-phosphate dehydrogenase) at 6 hours (AID 2283681);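 note: active means increased signal relative to DMSO vehicle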", "summary_of_the_method": "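Primary human hepatocytes from two donor preparations, dosed at multiple concentrations with 0.2% DMSO vehicle; GAPDH mRNA measured 6 h after dosing by chemiluminescent quantitative nuclease protection assay (qNPA) on denatured lysates. Serves as background control; cytotoxicity annotated by morphology.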", "values": [{"smiles": "Cc1nn(C)c(Oc2ccccc2)c1C=NOCc1ccc(C(=O)OC(C)(C)C)cc1", "outcome": "inactive"}, {"smiles": "OB(O)O", "outcome": "inactive"}, {"smiles": "CCSC(=O)N(CC(C)C)CC(C)C", "outcome": "inactive"}, {"smiles": "CCCOC(=O)NCCCN(C)C", "outcome": "inactive"}, {"smiles": "O=C(O)C1(C(=O)Nc2ccc(Cl)cc2Cl)CC1", "outcome": "inactive"}, {"smiles": "CCCCCCC(C)OC(=O)COc1nc(F)c(Cl)c(N)c1Cl", "note": "(centres undefined)", "outcome": "inactive"}, {"smiles": "CCC(O)=C1C(=O)CC(C(=O)O)CC1=O", "note": "(centres undefined)", "outcome": "inactive"}, {"smiles": "COCCO", "outcome": "inactive"}, {"smiles": "CCCCC(CC)COC(=O)c1ccccc1C(=O)O", "note": "(centres undefined)", "outcome": "inactive"}, {"smiles": "CCCCOC(=O)C(C)Oc1ccc(Oc2ccc(C(F)(F)F)cn2)cc1", "note": "(centres undefined)", "outcome": "inactive"}, {"smiles": "C#CCOC(=O)[C@@H](C)Oc1ccc(Oc2ncc(Cl)cc2F)cc1", "outcome": "inactive"}, {"smiles": "COC(=O)c1ccccc1S(=O)(=O)NC(=O)Nc1nc(OC(F)F)cc(OC(F)F)n1", "outcome": "inactive"}, {"smiles": "CCC(C)OC(=O)N1CCCCC1CCO", "note": "(centres undefined)", "outcome": "inactive"}, {"smiles": "c1ccc2[nH]c(-c3cscn3)nc2c1", "outcome": "inactive"}, {"smiles": "CCCOC(=O)c1ccc(C(=O)OCCC)nc1", "outcome": "inactive"}]}, {"read-out": "HMG-CoA synthase (HMGCS2), HMGCS2 (gene 3158)", "assay": "CLD_HMGCS2_6hr: CellzDirect (CLD) Gene Expression Assay for HMG-CoA synthase (HMGCS2) at 6 hours (AID 2283682);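 note: actives raise HMGCS2 transcript above the 0.2% DMSO vehicle baseline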", "summary_of_the_method": "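Primary human hepatocytes dosed daily with fresh chemical, 0.2% DMSO vehicle; HMGCS2 mRNA measured at 6 h by qNPA chemiluminescence. Gain of signal fitted against DMSO; cytotoxicity flagged from phase-contrast morphology.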", "values": [{"smiles": "CCN(CC)C(=O)c1cccc(C)c1", "outcome": "inactive"}, {"smiles": "O=C(O)C1(C(=O)Nc2ccc(Cl)cc2Cl)CC1", "outcome": "inactive"}, {"smiles": "CCC(O)=C1C(=O)CC(C(=O)O)CC1=O", "note": "(centres undefined)", "outcome": "inactive"}, {"smiles": "CCCCC(CC)COC(=O)c1ccccc1C(=O)O", "note": "(centres undefined)", "outcome": "inactive"}, {"smiles": "CCCCOC(=O)C(C)Oc1ccc(Oc2ccc(C(F)(F)F)cn2)cc1", "note": "(centres undefined)", "outcome": "inactive"}, {"smiles": "c1ccc(Nc2ccccc2)cc1", "outcome": "inactive"}, {"smiles": "C#CCOC(=O)[C@@H](C)Oc1ccc(Oc2ncc(Cl)cc2F)cc1", "outcome": "inactive"}, {"smiles": "CCC(C)OC(=O)N1CCCCC1CCO", "note": "(centres undefined)", "outcome": "inactive"}, {"smiles": "CCCOC(=O)c1ccc(C(=O)OCCC)nc1", "outcome": "inactive"}]}]}
